This is a sample that favours compounds with a hit; in the whole collection about 2.6% have one here.
Cruzain inh Det: inhibitors of Trypanosoma cruzi cruzain with detergent; P25779; purified cruzain, Z-FR-AMC fluorescence, 0.01% Triton; Potency, µM, actives largely listed as inhibitors; 0.43% of 200,000 active; also: nearly all actives have a fitted effect of over 40% in size
Target sequence (P25779 123-467 limits assumed): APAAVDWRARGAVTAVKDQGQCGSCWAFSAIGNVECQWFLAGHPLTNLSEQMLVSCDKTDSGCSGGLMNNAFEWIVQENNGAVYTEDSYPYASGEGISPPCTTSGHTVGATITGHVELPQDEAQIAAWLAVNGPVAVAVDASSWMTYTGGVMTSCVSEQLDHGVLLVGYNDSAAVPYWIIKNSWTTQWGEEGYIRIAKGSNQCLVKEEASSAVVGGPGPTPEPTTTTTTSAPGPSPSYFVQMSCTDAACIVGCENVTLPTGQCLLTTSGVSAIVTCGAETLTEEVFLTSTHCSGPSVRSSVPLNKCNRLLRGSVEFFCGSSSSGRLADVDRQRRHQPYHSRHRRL
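Enzyme 1.5 nM, Z-FR-AMC 2 uM, NaOAc 100 mM pH 5.5, DTT 5 mM, Triton X-100 0.01%; 15 min RT compound preincubation; kinetic ex360/em450, 60 s delta.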
Cruzain noTriton: cruzain (T. cruzi) inhibition without detergent | 2.3% of 200,000 active | purified cruzain, Z-FR-AMC fluorescence, no detergent | AID 1476 | Potency, µM, usual class: inhibitors; also: nearly all actives have a fitted effect of over 40% in size
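Purified cruzain at 1.5 nM, pre-incubated 15 min with compound at room temperature in 100 mM sodium acetate pH 5.5, 5 mM DTT, 0.00005% Triton X-100. Reaction started with 2 uM Z-FR-AMC; AMC fluorescence increase over 60 s gives rate.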
Numbers stand for hits; - = inactive; ? = inconclusive; ! = not confirmed by another sample. Calls follow the shape of the dose curve; as a rule, active = well fitted curve in the direction sought with a large enough effect; inconclusive = small, poorly fitted or top-dose-only effect, or another doubt; inactive = no such curve, though single readings can be large; an effect the other way counts as inactive or inconclusive.

SMILES | Cruzain inh Det | Cruzain noTriton
O=C(Nc1ccc2c(c1)oc1ccccc12)c1ccc2c(c1)OCO2 | - | ?
Cc1nccc2c1[nH]c1ccccc12 | ? | 39.8µM!
COC(=O)Cc1c(C)c2ccc(OCC(C)=O)c(C)c2oc1=O | - | -
Cc1c(Cc2ccccc2)sc(/N=C/c2c(O)ccc3ccccc23)c1C(N)=O | - | -
O=C(/C=C/c1cccs1)N1CCOCC1 | - | 6.3µM
c1ccc(CN=C2NN=C(c3cc4ccccc4o3)CS2)cc1 | - | ?
CCOc1ccc(-c2cc(C(=O)Oc3ccc(C#N)cc3)no2)cc1 | - | -
CCN(CC)c1ccc2cc(-c3nc(-c4ccc(OC)cc4)cs3)c(=O)oc2c1 | - | 10µM
O=C(COc1ccc(Cl)cc1)Nc1nc(-c2ccc(S(=O)(=O)N3CCOCC3)cc2)cs1 | - | ?
CCc1ccc(NC(=O)CSc2nnc(COc3ccc4c(c3)CCCC4)o2)cc1 | - | 16µM
CCOC(=O)c1ccc(NC(=O)Nc2ccc3c(c2)OCCO3)cc1 | - | -
CCCC(=O)Nc1sc(C)c(-c2ccc(OC)cc2)c1C#N | - | 6.3µM
COc1ccc(-c2nc(C(=O)Nc3cccc(C(C)=O)c3)nn2-c2ccc(Cl)cc2)cc1 | - | -
Cc1ccc(Cl)cc1N1CCN(C(=O)Cn2cnc3nc4c(cc3c2=O)CCCC4)CC1 | - | -
COc1ccc(/C=C/C(=O)Nc2sc(Cc3ccccc3)c(C)c2C(N)=O)cc1 | - | 16µM
CCOC(=O)c1c(NC(=O)C(=O)N/N=C/c2ccccc2OC)sc2c1CCCCC2 | - | 10µM
COc1cc2nncc(SCc3ccc(Cl)c(Cl)c3)c2cc1OC | - | -
Cc1ccc2c(CC(=O)N3CCc4ccccc43)coc2c1 | - | -
CCc1ccc(Cn2nnc(C(=O)Nc3ccc(OC)cc3OC)c2N)cc1 | - | 25µM
COc1cc2c(cc1NC(=O)Cc1ccc(C)cc1)oc1ccccc12 | - | -
[O-]/C(=C(\C(=S)Nc1cccc2ccccc12)[n+]1ccccc1)c1ccc2c(c1)OCCO2 | - | 13µM
COc1ccccc1NC(=O)C1=C(C)Nc2nc(SCc3ccccc3F)nn2C1c1cccs1 (stereo not drawn) | - | -
Nc1nc(N2CCCCC2)nc(N(c2ccccc2)c2ccccc2)n1 | - | -
Cc1cc(C)c2nc(SCC(=O)Nc3ccc(S(=O)(=O)N4CCCC4)cc3)c(C)cc2c1 | - | 13µM
O=C1c2ccccc2-c2ccc(N(Cc3ccc(Br)cc3)Cc3ccc(Br)cc3)cc21 | - | -
SMILES | Cruzain inh Det | Cruzain noTriton
COc1ccc(-c2cc(=O)n(-c3ccc([N+](=O)[O-])cc3)[nH]2)cc1 | - | ?
O=C(NCc1cn2ccsc2n1)c1cccc(C(F)(F)F)c1 | - | -
O=C(NC(Nc1cc(C(F)(F)F)ccc1Cl)C(=O)c1ccccc1)c1ccccc1 (stereo not drawn) | - | ?
O=C(O)c1cc2c(s1)-c1ccccc1OC2 | ? | 25µM
COc1ccc(CC(=O)NCCS(=O)(=O)N2CCN(c3ccccc3F)CC2)cc1OC | - | -
Cc1ccc(NS(=O)(=O)c2ccc3c(c2)C(=O)c2ccccc2C3=O)c(C)c1 | - | -
CCC(=O)N1c2ccc(C)cc2C2=NNC(=S)NC21O (stereo not drawn) | ? | 0.63µM
Nc1ccccc1-c1ccccc1 | - | -
Fc1ccc(-c2cc(-c3nc(-c4cccc(Cl)c4)no3)[nH]n2)cc1 | - | -
COc1ccc(-c2nc(-c3ccccc3)nc(Cl)c2C#N)cc1 | - | -
COc1cc(C2C(C#N)=C(N)Oc3c2ccc2ccccc32)ccc1OCC(=O)Nc1cccc(C)c1 (stereo not drawn) | - | 7.9µM
CCOc1ccc(CN2C(=O)c3ccccc3Sc3ccc(C(=O)NC)cc32)cc1 | - | ?
COc1ccc(NS(=O)(=O)c2cccc(C(=O)N/N=C(\C)c3ccc(-n4ccnc4)cc3)c2)cc1 | - | -
CCc1ccc(S(=O)(=O)N(C(C)=O)c2ccc3oc4c(c3c2)CCCC4)cc1 | - | -
CCNC(=O)CC1C(=O)N(c2ccc(C)cc2)C(=O)N1Cc1ccc(C)cc1 (stereo not drawn) | - | -
CCOc1ccc(C(=O)Nc2ccc3nc(SCC(=O)N(C)c4ccccc4)sc3c2)cc1 | - | -
CCOC(=O)c1ccc(NC(=O)c2ccc3c(c2)c(C)c(C)n3Cc2ccc(F)cc2)cc1 | - | 7.9µM
OC[C@@H](O)[C@@H](O)[C@@H](O)[C@@H](O)c1nc2ccc(Cl)cc2[nH]1 | - | -
N=C(N)SCCc1ccccn1 | - | -
CC(=O)NCCCc1nc2ccccc2n1Cc1ccc(C)cc1 | - | -
CCOC(=O)c1sc(NC(=O)CSc2nc3c(c(-c4ccc(OC)cc4)c2C#N)CCCC3)c(C#N)c1C | - | 3.2µM
Cc1ccccc1OCCSc1nnc(-c2ccc([N+](=O)[O-])cc2)o1 | - | -
COc1ccc(-c2nn(CC(=O)Nc3ccc(Cl)c(Cl)c3)c(=O)c3ccccc23)cc1 | - | 7.9µM
CCOC(=O)C1CCCN(c2ncnc3c2nnn3C)C1 (stereo not drawn) | - | -
Cc1cccc(NC(=O)C(=O)NCC(c2cccnc2)N2CCN(Cc3ccccc3)CC2)c1 (stereo not drawn) | - | -

High-throughput results: PubChem, National Center for Advancing Translational Sciences (NCATS)
